ELG1 repair inh – qHTS screen for small molecules that inhibit ELG1-dependent DNA repair in human embryonic kidney (HEK293T) cells expressing luciferase-tagged ELG1 | HEK293T ELG1-luciferase reporter, luminescence, 16 h; DNA damage induced by 5-fluorouridine | actives 2.3% (n = 330,000) | AID 504467, 2011 | Potency, µM (doses to about 46.1 µM), without a hit: at the highest dose activity change, negative = inhibition, most hits filed as inhibitors; also: % is scaled to controls: 0 for no effect and ±100 for the full control effect; nearly all actives have a fitted effect of over 55% in size
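Overnight (16 hr) co-exposure of 2,000 cells/well to 5-fluorouridine and compound at 37 °C preceded detection. Luciferase was quantified via ONE-Glo luminescence; loss of signal denotes inhibition.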
mIDH1 inhibitor – qHTS for Inhibitors of mutant isocitrate dehydrogenase 1 (IDH1): qHTS; actives 0.093% (n = 390,000); AID 602179, 2012; Isocitrate dehydrogenase [NADP] cytoplasmic (Homo sapiens), O75874; Potency, µM (series often up to 76.6 µM), without a hit: at the top dose activity change, negative = inhibition, usual class: inhibitors; IDH1-R132H enzyme, NADPH consumption, diaphorase/resazurin fluorescence; also: % is scaled to controls: 0 for no effect and ±100 for the full control effect; nearly all actives have a fitted effect of over 65% in size
Target sequence (O75874 whole entry R132H, stated change not applied): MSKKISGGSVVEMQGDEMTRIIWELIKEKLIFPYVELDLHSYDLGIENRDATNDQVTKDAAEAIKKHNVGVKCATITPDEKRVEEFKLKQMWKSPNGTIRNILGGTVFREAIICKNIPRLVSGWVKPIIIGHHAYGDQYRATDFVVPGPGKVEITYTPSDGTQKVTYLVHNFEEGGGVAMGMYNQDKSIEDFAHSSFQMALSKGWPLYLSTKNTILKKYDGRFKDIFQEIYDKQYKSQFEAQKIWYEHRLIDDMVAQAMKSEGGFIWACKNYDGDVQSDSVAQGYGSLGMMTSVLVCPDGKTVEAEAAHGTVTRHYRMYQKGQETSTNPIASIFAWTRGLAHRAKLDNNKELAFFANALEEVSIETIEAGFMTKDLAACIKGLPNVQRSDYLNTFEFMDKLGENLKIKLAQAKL
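IDH1-R132H (0.5 ug/mL dispensed) in pH 7.5 Tris buffer was preincubated 30 min with compound, then given a substrate mix of 0.016 mM NADPH and 2 mM alpha-KG for 80 min at room temperature; remaining NADPH was read by diaphorase/resazurin fluorescence.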
A549 tox – Nrf2 qHTS screen for inhibitors: counterscreen for cytotoxicity; actives 0.16% (n = 390,000); A549 ARE-Fluc cells, CellTiter-Fluor viability, 18-24 h; Potency, µM (top dose mostly 46 µM), for inactives: at the highest dose activity change, negative = cytotoxicity, most hits filed as inhibitors; AID 504648, 2011; also: % is scaled to controls: 0 for no effect and ±100 for the full control effect
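Cytotoxicity counterscreen: CellTiter-Fluor fluorescence was measured in A549 ARE_Fluc cells after 18-24 h of compound exposure in a concentration series. The subsequent BugLite luminescent read reports ARE-luciferase activity.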
Nrf2 ARE act – qHTS of Nrf2 Activators | AREc32 ARE-luciferase reporter (MCF7-derived line), luminescence, 24 h | Potency, µM (doses to about 46.1 µM), for the others: top-dose activation, actives largely listed as activators | actives 0.31% (n = 410,000) | AID 624171, 2012; also: % of control where 0% means no effect; nearly all actives have a fitted effect of over 65% in size
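ARE activation measured as luciferase luminescence (Steady-Glo, 30 min RT) in AREc32_Fluc cells after 24 hr compound exposure at 37 deg C, 5% CO2; cells seeded overnight at 1000/well in OPTI-MEM, 5% FBS.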
Nrf2 block – Nrf2 qHTS screen for inhibitors. A549 ARE-Fluc reporter, luciferase luminescence, 18-24 h. Potency, µM (series often up to 46 µM), without a hit: top-dose activity change, negative = inhibition, usual class: inhibitors. actives 2.1% (n = 360,000); also: % is scaled to controls: 0 for no effect and ±100 for the full control effect; nearly all actives have a fitted effect of over 60% in size
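Nrf2 function is reported as luminescence of an ARE-controlled luciferase in A549 cells. Compounds were tested at several concentrations, and a CellTiter-Fluor read on the same wells flagged cytotoxicity.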
* hit, by the source's call; ? = inconclusive; . = not tested or not shown; [ ] = dose if it differs, or a comment. Sampled rows, rich in hits. Any-hit rate of the full collection: about 3.8%. Calls follow the shape of the dose curve; as a rule, active = well fitted curve in the direction sought with a large enough effect; inconclusive = small, poorly fitted or top-dose-only effect, or another doubt; inactive = no such curve, though single readings can be large; an effect the other way counts as inactive or inconclusive. Potency is read from the fitted curve at half-maximal effect.

SMILES	ELG1 repair inh	mIDH1 inhibitor	A549 tox	Nrf2 ARE act	Nrf2 block
O=C(O)CSCC(=O)N1CCCN(c2ccc(C(F)(F)F)cn2)CC1	-2.1%	12.5%	1.6%	-1.1%	4.9%
CN1CC=C2C(C#N)=C(N)C(C#N)(C#N)[C@H](c3cccs3)[C@H]2C1	-11.3%	3.2%	-17.9%	7.9%	-15.2%
CCOC(=O)N1CCc2c(sc(NCc3ccc(N(C)C)cc3)c2C(=O)Nc2ccccc2OCC)C1	.	-26.8%	-8.7%	11.1%	.
COc1ccc(Br)cc1CN(C)C(=O)C1=CC=CN2CCS(=O)(=O)N=C12	2.2%	-0.1%	-10.6%	0.1%	16.4µM*
COC(=O)CCCn1cc(CN2CC(N3CCCC3)CS2(=O)=O)nn1 (stereo not drawn)	.	.	.	-0.3%	.
O=C(c1ccc(S(=O)(=O)NCC2CCCO2)cc1)N1CCN(c2cccc(Cl)c2)CC1 (stereo not drawn)	9.2µM*	-2.0%	1.9%	0.4%	13µM*
COc1ccc(-c2nc(CS(=O)(=O)CC(=O)NCCc3cc(OC)ccc3OC)c(C)o2)cc1	?	9.4%	1.1%	0.4%	?
C[C@H](CO)N1C[C@H](C)[C@@H](CN(C)S(C)(=O)=O)Oc2ccc(NS(=O)(=O)c3ccccc3)cc2C1=O	-2.3%	20.8%	-6.1%	0.4%	9.2%
COc1cc(C(=O)Nc2ccc(Cl)c(C(F)(F)F)c2)cc(OC)c1OC	5.17µM*	6.0%	-3.3%	0.1%	-12.1%
Cc1ccc(S(=O)(=O)Nc2cccc(C(=O)NC3CCN(Cc4ccccc4)CC3)c2)cc1F	-21.9%	-4.2%	?	2.6%	10.3µM*
COc1ccc(NC(=O)CN(c2ccccc2OC)S(C)(=O)=O)c(OC)c1	.	-4.5%	4.7%	-1.1%	5.4%
CC(=O)Nc1nc2nc(-c3ccccc3)cc(-c3ccccc3)n2n1	-26.4%	0.4%	-1.3%	0.7%	-10.2%
COc1ccc(N2CC(C)Cn3c2nc2c3c(=O)n(CCc3ccccc3)c(=O)n2C)cc1 (stereo not drawn)	-8.8%	8.8%	-18.2%	0.7%	-10.1%
CSc1ccc(-c2cc(=O)c3ccccc3o2)cc1	?	16.9%	9.1%[1.84 µM]	2.82µM*	?
COc1ccc(S(=O)(=O)N2CCC(C(=O)NCCC(=O)NCc3cccnc3)CC2)cc1	.	4.8%	.	-2.6%	.
Cc1cc(C)c2c3c(sc2n1)C(=O)N(c1ccccc1C)CC(=O)N3	?	5.8%	0.4%	-1.2%	1.2%
CS(=O)(=O)c1ccc(Cl)c(NC(=O)CCl)c1	?	6.3%	-14.6%	?	20.6µM*
C[C@@H](NC(=O)c1nc[nH]c1C(=O)NCCCCCNC(=O)OC(C)(C)C)c1ccccc1	?	-3.7%	-9.3%	3.6%	?
O=C(CN1CCN(Cc2ccccc2F)CC1)Nc1ccccc1Cl	10.3µM*	-5.8%	-3.9%	-0.7%	2.6%
O=C(CC(c1ccccc1)c1ccccc1)Nc1ccc(Cl)cn1	11.6µM*	-1.3%	-14.8%	-0.4%	-32.0%
O=C(CSc1nc2ccccc2c(=O)[nH]1)N1CCN(S(=O)(=O)c2ccccc2)CC1	?	12.3%	19.6%	-0.6%	-3.8%
Cn1c(=O)c2[nH]c(C3CCCC3)nc2n(C)c1=O	.	-1.1%	-8.7%	0.9%	6.51µM*
COc1ccc(CCNC(=O)C(=O)NCC2CCCN2S(=O)(=O)c2ccc(OC)cc2)cc1 (stereo not drawn)	20.6µM*	-6.2%	-1.6%	-0.7%	?
CCOc1cc(/C=C2\C(=O)N(Cc3ccc(C)cc3)C(C)=C2C(=O)OC)ccc1O	13µM*	3.1%	-6.5%	?	.
Cc1ccc(C(=O)c2cccc(N)c2)cc1C	?	-3.2%	-0.4%	-1.8%	5.8µM*
SMILES	ELG1 repair inh	mIDH1 inhibitor	A549 tox	Nrf2 ARE act	Nrf2 block
O=C(CSc1nnc(COc2ccc(Cl)cc2)n1Cc1ccco1)c1ccccc1F	?	2.2%	?	0.1%	13µM*
Cc1ccccc1OCc1nc2ccccc2c(=O)n1/N=C/c1c[nH]c2ccccc12	?	7.8%	?	5.8%	?
COc1cccc(-c2nn(C)c3sc(C(=O)N4CCN(c5ccccn5)CC4)cc23)c1	?	0.4%	?	0.1%	?
COc1cccc(C(=O)COc2cccc(NC(=O)c3cccc([N+](=O)[O-])c3)c2)c1	13µM*	6.1%	-18.3%	0.4%	18.4µM*
COc1ccc(-c2c(C#N)c(SCC(=O)Nc3ccc(C)cc3)nc(C)c2C(=O)Nc2ccccc2)cc1	.	0.0%	-1.1%	0.0%	6.4%
COc1ccc(OC)c(NC(=O)CSc2ccnc(=O)[nH]2)c1	.	22.3%	8.4%	0.0%	.
COc1ccc(Cn2nnnc2C(c2ccccc2)N2CCN(c3ccccc3)CC2)cc1 (stereo not drawn)	.	.	1.8%	.	-18.0%
CC1CCN(S(=O)(=O)c2ccc3c4c2CC(=O)N4CC(C)S3)CC1 (stereo not drawn)	8.3%	-15.8%	-8.3%	9.6%	20.6µM*
O=S(=O)(Nc1ccc(-c2csc(-c3ccccc3)n2)cc1)c1ccc(F)cc1	21.0%	3.1%	-13.2%	-0.7%	-20.9%
O=C(N/N=C/c1ccc(OCc2ccccc2)cc1)c1ccncc1	?	1.0%	3.7%	3.9%	-14.9%
Cc1ccc(NC(=O)c2nc[nH]c2C(=O)NCCCNC(=O)c2[nH]cnc2C(=O)Nc2ccc(C)cc2)cc1	5.17µM*	-19.7%	-0.6%	0.4%	-0.7%
Cn1nc(N)c2ncc(-c3ccc(Cl)cc3)nc21	.	-0.4%	.	8.6%	.
COc1ccc(C(C(=O)NCc2ccccc2)N(Cc2ccco2)C(=O)c2snc(C(N)=O)c2N)cc1 (stereo not drawn)	20.6µM*	11.1%	-4.0%	2.0%	-7.2%
CC(=O)O[C@]1(C(C)=O)CC[C@H]2[C@@H]3C=C(C)C4=CC(=O)CC[C@@H]4[C@H]3CC[C@@]21C	1.8%	5.0%	1.4%	-0.1%	?
CC(C)COc1ccc(C(=O)Nc2cccc(-c3nc4ccccc4[nH]3)c2)cc1	.	-11.6%	-18.1%	-1.3%	23.1µM*
CCc1nn(-c2ccccc2)c2c1-c1cc(OC)c(OC)cc1C1(N2)C(=O)Nc2ccccc21 (stereo not drawn)	20.6µM*	3.5%	-3.2%	2.5%	-16.5%
